High-throughput results (PubChem)
HP1b chromo inh: blocks HP1-beta chromodomain binding to methylated histone tails; AID 540317; Potency, µM (highest dose often 114 µM), without a hit: at the highest dose activity change, negative = inhibition, usual class: inhibitors; actives 0.56% (n = 390,000); AlphaScreen HP1-beta / biotin-H3K9me3 peptide binding; further: potency means the concentration at half of the fitted maximal effect; nearly all actives have a fitted effect of over 70% in size
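Compound inhibition of the preformed complex between 50 nM HP1-beta and 50 nM biotinylated H3K9me3 peptide was read by AlphaScreen. Buffer was PBS pH 7.4 with 0.01% Tween-20. Incubations ran 30 min at room temperature, with 10 ug/mL donor/acceptor beads.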
JMJD2A Tudor: JMJD2A Tudor domain (human) inhibition. AlphaScreen JMJD2A-Tudor / H3K4me3 peptide binding. Potency, µM (titrated, usually from 114 µM), for inactives: at the highest dose activity change, negative = inhibition, most hits filed as inhibitors. actives 4.4% (n = 390,000). AID 504339; further: potency means the concentration at half of the fitted maximal effect; on the % scale 0 is the no-effect control and ±100 the full control effect; nearly all actives have a fitted effect of over 50% in size
Target sequence (O75164 whole entry, looked up, the tested form may be a part): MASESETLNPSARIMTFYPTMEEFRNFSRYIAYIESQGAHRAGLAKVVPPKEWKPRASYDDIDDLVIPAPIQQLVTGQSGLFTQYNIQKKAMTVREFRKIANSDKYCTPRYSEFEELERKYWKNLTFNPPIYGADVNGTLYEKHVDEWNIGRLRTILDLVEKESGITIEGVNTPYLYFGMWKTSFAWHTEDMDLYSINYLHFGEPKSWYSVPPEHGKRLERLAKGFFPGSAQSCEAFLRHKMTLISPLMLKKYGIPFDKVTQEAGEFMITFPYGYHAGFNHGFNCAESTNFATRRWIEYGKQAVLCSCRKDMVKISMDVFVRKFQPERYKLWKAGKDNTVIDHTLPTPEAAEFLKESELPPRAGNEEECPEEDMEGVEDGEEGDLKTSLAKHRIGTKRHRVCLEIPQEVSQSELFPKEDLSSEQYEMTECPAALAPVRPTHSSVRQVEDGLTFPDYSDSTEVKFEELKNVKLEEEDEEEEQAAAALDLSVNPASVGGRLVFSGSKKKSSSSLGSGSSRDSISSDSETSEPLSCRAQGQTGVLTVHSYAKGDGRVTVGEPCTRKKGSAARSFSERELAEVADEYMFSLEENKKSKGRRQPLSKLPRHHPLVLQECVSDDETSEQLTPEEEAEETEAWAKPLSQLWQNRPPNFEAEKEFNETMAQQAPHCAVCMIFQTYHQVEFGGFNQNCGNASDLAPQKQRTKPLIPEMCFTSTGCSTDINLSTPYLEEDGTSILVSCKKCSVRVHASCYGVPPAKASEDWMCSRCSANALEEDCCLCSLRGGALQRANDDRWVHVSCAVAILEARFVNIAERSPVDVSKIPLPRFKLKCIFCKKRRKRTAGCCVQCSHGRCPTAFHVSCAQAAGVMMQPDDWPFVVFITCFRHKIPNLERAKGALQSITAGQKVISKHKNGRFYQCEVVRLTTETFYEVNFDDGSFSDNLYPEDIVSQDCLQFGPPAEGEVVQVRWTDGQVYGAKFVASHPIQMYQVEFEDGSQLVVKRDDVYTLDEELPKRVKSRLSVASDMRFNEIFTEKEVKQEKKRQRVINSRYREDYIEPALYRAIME
Six1-Eya2 blk: Six1/Eya2 interaction inhibition; Q15475+O00167; AlphaScreen GST-Six1/His-Eya2 binding, biochemical; stronger effect = lower value; activity change, % (concentration not given with the values); actives 0.56% (n = 360,000); AID 651725; in the data active means activity change below about -65%; inconclusive means mostly about -30% to -63%; further: on the % scale 0 is the no-effect control and ±100 the full control effect
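Homogeneous AlphaScreen proximity assay pairing GST-Six1 with His-tagged Eya2 (added as 5X mix: 250 nM and 500 nM) in 50 mM Tris pH 8.0, 300 mM NaCl, 1 mM TCEP. Glutathione donor and nickel acceptor beads; 1 h, 37 °C, dark.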
CtBP-E1A inh: blocks the CtBP interaction with E1A | activity change, % (concentration not given with the values) | AlphaScreen GST-E1A/His-CtBP binding, 1536-well; stronger effect = lower value | actives 0.49% (n = 340,000); in the data active means activity change below about -65%; inconclusive means mostly about -30% to -63%; further: on the % scale 0 is the no-effect control and ±100 the full control effect
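Homogeneous bead-based format: GST-tagged E1A captured on glutathione donor beads, His-tagged CtBP on nickel acceptor beads; compounds precede bead addition by 2 h at 37 °C.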
G9a inh: blocks human histone lysine methyltransferase G9a; G9a H3K9 monomethylation, AlphaScreen, 2 h; Potency, µM (highest dose often 102 µM), for inactives: top-dose activity, negative = inhibition, most hits filed as inhibitors; actives 8.8% (n = 350,000); AID 504332; further: potency means the concentration at half of the fitted maximal effect; on the % scale 0 is the no-effect control and ±100 the full control effect; nearly all actives have a fitted effect of over 75% in size
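Readings reflect AlphaScreen signal from monomethyl-H3K9 antibody detection. HMT at 20 nM; substrate b-H3K9 500 nM; cofactor SAM 20 uM; 2 h RT reaction; compounds tested as titrations in qHTS with 15 min preincubation.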
BAZ2B inh: inhibitors of human BAZ2B bromodomain | Q9UIF8 | AlphaScreen BAZ2B-H3K14Ac peptide displacement | Potency, µM (titrated, usually from 114 µM), for the others: top-dose activity change, negative = inhibition, usual class: inhibitors | actives 4.4% (n = 360,000); further: potency means the concentration at half of the fitted maximal effect; on the % scale 0 is the no-effect control and ±100 the full control effect; nearly all actives have a fitted effect of over 60% in size
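BAZ2B (50 nM) with biotin-H3(5-23)K14Ac peptide (50 nM) in PBS pH 7.4, 0.01% Tween-20, preformed 30 min, then compound 30 min at room temperature; top concentration 110uM. AlphaScreen streptavidin donor/nickel chelate acceptor beads (10 ug/mL final), 20 min dark, signal read.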
* marks the source's active call; other numbers are inactive results; u = inconclusive; x = no result shown; [ ] = remark or other dose. A selection: hits, their analogues and other compounds. The true share with any hit is near 10%. Unless noted, the call rests on the fitted dose curve; in most records, active means well fitted inhibition curve with a large enough effect; inconclusive means small, poorly fitted or top-dose-only effect; inactive means no such curve, though single readings can be large or run the other way.

SMILES | HP1b chromo inh | JMJD2A Tudor | Six1-Eya2 blk | CtBP-E1A inh | G9a inh | BAZ2B inh
Cc1c(CCC(=O)O)c(=O)oc2cc3occ(-c4ccc(F)cc4)c3cc12 | 29.7% | -6.4% | u | u | -6.2%[12.7 µM] | -0.7%
CC(=O)c1cccc(Nc2c3c(nc4nc(-c5cccs5)nn24)CCCC3)c1 | 21.8%[57 µM] | -15.7% | x | x | -6.7%[59 µM] | -19.0%
C#CCOCCOCCOCCNc1nc(N2CCN(C(=O)CCCCCCCCCCNC(=O)Cn3cc(C[C@@H](C)O)nn3)CC2)nc(N2CCN(C(=O)CCCCCCCCCCNC(=O)[C@@H]([C@H](C)CC)n3cc(CCCCCN)nn3)CC2)n1 | u | 56.2µM* | -6.1 | -6.5 | -3.0%[2.33 µM] | u
COc1cc(-c2nc(-c3ccccc3)c(-c3ccc(Br)cc3)[nH]2)cc(OC)c1O | u | 44.7µM* | x | x | 10µM* | 28.2µM*
COc1ccccc1C1c2ccc3ccccc3c2Oc2ncn(CCN(C)C)c(=N)c21 (configuration not stated) | 1.8% | u | 1.5 | -8.9 | u | -33.0%
CC(C)CCn1c(O)c(N=NC(=O)Cn2ccc(C(F)(F)F)n2)c2ccccc21 | 4.5% | 50.1µM* | -6.0 | -8.4 | -8.9%[59 µM] | 3.0%
CCn1c(/C=C/c2ccc(O)cc2)nc2ccccc2c1=O | 33.0% | -8.6% | -5.4 | -16.2 | 31.3%[59 µM] | -14.5%
CCn1c2ccccc2c2cc(/C=N/O)ccc21 | 36.8% | -20.1% | 2.7 | x | -3.8% | -10.6%
O=C(CN1CCCCCC1)Nc1ccc(Br)cc1 | 24.0% | -1.3% | 3.1 | 14.9 | -7.7%[12.7 µM] | 7.9%
Cc1ccc(OCCCCn2c(-c3ccc(Cl)cc3)nc3ccccc3c2=O)cc1 | 64.3% | 31.5% | x | x | -18.0%[59 µM] | 23.3%
O=C(C1=C(c2ccccc2)C(=O)c2ccccc2C1=O)c1ccccc1 | u | 22.4µM* | u | -21.6 | 35.5µM* | 12.6µM*
Cc1ccc(S(=O)(=O)C(CNC(=O)COc2ccc(Cl)cc2)c2ccco2)cc1 (configuration not stated) | -7.0% | -21.4% | x | x | 3.3%[59 µM] | -14.9%
COc1ccc(CNc2ncnc3onc(-c4ccc(F)cc4)c23)cc1 | 26.0% | -2.3% | x | x | 12.3%[59 µM] | 14.2%[57.1 µM]
COc1cc(C)c2sc3ccccc3c(=O)c2c1NCCN(C)C | x | x | -74.9* | -25.8 | x | x
COc1ccc(NC(=S)N2CCC(c3ccc(C)cc3)C2)cc1 (configuration not stated) | 36.8% | -18.3% | -8.9 | -16.8 | 6.5% | -18.8%
O=C(CCCCn1c(=O)c2ccccc2n(Cc2ccc(Cl)cc2)c1=O)NCc1ccccc1Cl | 27.9% | -4.8% | x | x | -4.1%[59 µM] | -0.7%
Cc1nc2ccn(Cc3cccnc3)c(=O)c2cc1C(=O)N1CCN(c2ccccc2)CC1 | 33.0% | -8.3% | x | x | 2.8%[59 µM] | -15.9%
COc1cccc(S(=O)(=O)N2CCN(S(=O)(=O)c3ccc4c(c3)OCCO4)CC2)c1 | x | -15.1% | x | x | x | x
Cc1ccc(N2CCN(S(=O)(=O)c3nnc(NC(=O)c4ccco4)s3)CC2)cc1 | 41.6% | -23.9% | 2.0 | -4.5 | 28.2µM* | -8.0%
C=CCNc1nc(-c2sc(NC(C)=O)nc2C)cs1 | 2.3% | -30.1% | -4.8 | -16.3 | 17.8µM* | -32.8%
COc1cccc(CN2CCN(C(=O)c3cccs3)CC2)c1OC | 14.1% | -12.8% | -22.6 | 4.3 | -2.8%[59 µM] | x
CCOc1ccc(-n2nc3ccc(NC(=O)Cc4ccccc4)cc3n2)cc1 | -8.3% | -15.0% | x | x | -36.2%[59 µM] | -0.8%
Cc1ccc(C)c(CNC(=O)C2CCN(c3nc4ccccc4nc3C(F)(F)F)CC2)c1 | 0.7% | -9.7% | x | x | 10.5%[59 µM] | -1.5%
Cc1ccc(NC(=O)C(C)SCc2nc3sc(C)c(C)c3c(=O)[nH]2)nc1 (configuration not stated) | 27.7% | -12.6% | -3.4 | -4.5 | 14.1µM* | 2.5%
S=C1NC2=C(CCCC2=C2SCCS2)C(c2ccccc2)N1 (configuration not stated) | -16.1% | u | 21.0 | 18.9 | 10µM* | u
SMILES | HP1b chromo inh | JMJD2A Tudor | Six1-Eya2 blk | CtBP-E1A inh | G9a inh | BAZ2B inh
COc1ccc(Cn2c(CCC(=O)Nc3cccc(Cl)c3)nc3cccnc32)cc1 | 11.2% | -4.6% | x | x | -1.8%[59 µM] | -1.7%
CCCCNc1c(-c2ccccn2)nc2nc(C)cc(C)n12 | x | x | -87.8* | u | x | x
Cc1ccc(N(C(=O)CS(=O)CC(=O)Nc2ccc(F)cc2)C(C)C(=O)NC(C)(C)C)cc1 (configuration not stated) | 15.0% | 2.1% | 7.9 | 0.0 | 70.8µM* | 0.0%
CN(C)CCN(C(=O)c1ccc(N2C(=O)CCC2=O)cc1)c1nc2cc3c(cc2s1)OCO3 | 17.7% | -15.5% | -2.6 | -1.3 | 39.8µM* | x
Oc1c(Cl)cc(CN2CCOCC2)c2cccnc12 | -25.5% | 11.2µM* | -89.5* | x | -0.6%[2.33 µM] | 7.94µM*
Cc1nc2ccccc2c(=O)n1/N=C/c1ccccc1 | 30.2% | 0.6% | 1.7 | 1.6 | 28.1%[0.501 µM] | 0.1%[57.1 µM]
CCc1cc[n+](-c2nc([O-])sc2C=O)cc1 | 31.0% | -17.8%[11.4 µM] | -4.8 | -0.1 | u | -34.6%
CCc1ccc(S(=O)(=O)N/N=C(/C)c2ccncc2)cc1 | 55.3% | -15.2% | -2.1 | -4.4 | 39.8µM* | -5.0%
Cc1n[nH]c(=S)n1/N=C/c1ccc(OCc2ccc(Cl)cc2Cl)cc1 | 50.3% | -6.2% | -6.0 | 7.1 | 11.2µM* | 4.4%
COc1cccc(-n2nc(C#N)c(Cl)cc2=O)c1 | 75.1% | -26.8% | u | -15.2 | 50.1µM* | -23.1%
CNCCc1cnc(CCC(c2ccccc2)c2ccccc2)[nH]1 | x | x | x | x | 10µM* | x
CCOc1ccccc1OCCN1CCCC1 | -17.2% | 20µM* | -12.5 | x | 79.4µM* | -25.7%
COc1ccc(CNc2nc3ccccc3n2Cc2ccc(C)cc2)cc1OC | -1.9% | -34.5% | -3.3 | 2.5 | 79.4µM* | u
COc1ccc(C(=O)c2cn(Cc3ccc(C)cc3)c3cc4c(cc3c2=O)OCO4)cc1 | 54.3% | -14.5% | x | x | 26.7%[59 µM] | 17.6%
CCOC(=O)c1c(N)sc2c1CCC(CC)C2 (configuration not stated) | u | -33.0% | -8.4 | -9.2 | 11.2µM* | -29.0%
Cc1ccccc1OCC(=O)Nc1ccc(S(=O)(=O)N(Cc2ccccc2)c2ccccc2)cc1 | 41.4% | 79.4µM* | x | x | -5.9%[59 µM] | -3.9%
Cc1ccc(Cn2c(/C=C/c3ccco3)nc3ccccc32)cc1 | 11.2% | -0.7% | 3.7 | 2.6 | 39.8µM* | u
COc1cc(NC(=O)CN2CCN(CC(=O)Nc3ccc(F)cc3)CC2)cc(OC)c1 | 12.5%[57 µM] | -5.5% | x | x | -4.1%[59 µM] | 0.5%
CCCn1c(N)c(N(CCOC)C(=O)c2ccc(-c3ccccc3)cc2)c(=O)[nH]c1=O | 39.2% | -12.1% | 2.8 | -7.7 | -15.6%[12.7 µM] | 3.7%
COc1ccc(NC(=O)c2cc(-c3ccc(C)o3)nc3ccccc23)cc1OC | -14.4% | 56.2µM* | u | u | u | -30.7%
O=[N+]([O-])c1ccc(O)c(CN2CCCCCC2)c1 | 11.0% | -10.3% | -3.1 | x | 1.1%[0.501 µM] | 3.3%
O=C(CN1CCCCC1)Nc1ccc(NC(=O)c2ccccc2Cl)cc1Cl | 7.4% | -19.0% | 3.5 | 5.3 | 10µM* | -4.8%
